Assay results as given in PubChem BioAssay (NCATS).
Unmarked numbers belong to inactive results. Results filed as inconclusive are left out. Where a call stands in place of a potency, no number is given. The source made the active and inactive calls. Calls follow the shape of the dose curve; as a rule, active = well fitted curve in the direction sought with a large enough effect; inconclusive = small, poorly fitted or top-dose-only effect, or another doubt; inactive = no such curve, though single readings can be large; an effect the other way counts as inactive or inconclusive.

How the values were obtained:
[1] = biological target: Phospholipid hydroperoxide glutathione peroxidase GPX4 (Homo sapiens) (UniProt P36969); assay: Primary qHTS Assay for Inhibitors of Recombinant Selenoprotein Glutathione Peroxidase 4 (GPX4) (AID 1845192); also: nearly all actives have a fitted effect of over 65% in size; as to activity change, negative = inhibition: series mostly up to about 50 µM
Procedure, shortened: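 Steps: GPX4 plus compound, 30 min RT; add GR/GSH/NADPH master mix; start with cumene hydroperoxide; read 340/450 nm fluorescence at 0 and 15 min. Finals were 200 nM GPX4, 1 mM GSH, 0.5 mM CHP, 0.5 mM NADPH, 100 nM GR.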

[2] = biological target: Luciferin 4-monooxygenase (Photinus pyralis) (UniProt P08659); assay: Primary firefly luciferase (FLuc) qHTS assay for identification of artifact compounds. (AID 1845220); also: nearly all actives have a fitted effect of over 60% in size; as to activity change, negative = inhibition: series mostly up to about 54 µM
Procedure, shortened: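 D-luciferin and ATP (10 uM each, final) in Tris acetate buffer pH 7.6 were incubated with compounds for 15 min at room temperature. The reaction was started with 10 nM Photinus pyralis luciferase and luminescence read after 5 min. Percent inhibition was fitted to a 4-parameter Hill equation.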

[3] = Primary fluorescence-based thiol-reactive (MSTI) qHTS assay for identification of artifact compounds. (AID 1845221); also: nearly all actives have a fitted effect of over 65% in size; also: potency is read from the fitted curve at half-maximal effect;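 as to activity change, negative = thiol reactive: series mostly up to about 54 µM; thiol-reactive compounds lower the probe fluorescence signal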
Procedure, shortened: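 qHTS titration of compound; 4 uM MSTI, PBS pH 7.4, 2% DMSO; 1 h RT, dark; fluorescence 525/598 nm; normalized to Acetyl-MSTI and MSTI; 4-parameter Hill fit.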

[4] = test system: Nanoluciferase (engineered Oplophorus gracilirostris luciferase); assay: Primary Nanoluciferase (NLuc) qHTS assay for identification of artifact compounds. (AID 1845222); also: series mostly up to about 54 µM
Procedure, shortened: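 Diluted conditioned medium from NLuc-expressing S16 cells treated with compounds for 15 min at room temperature, then Nano-Glo substrate added; luminescence read after 5 min. Percent inhibition versus no-enzyme and DMSO controls fitted to 4-parameter Hill equation.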

[5] = Primary redox qHTS assay for identification of artifact compounds. (AID 1845223)
Procedure, shortened: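 Redox-cycling detection via DTT (250 uM final) oxidation coupled to Amplex Red (25 uM)/HRP (250 mU/mL) in HBSS. 15 min preincubation plus 30 min after DTT, room temperature. Ex/Em 525/598 nm; 4-parameter Hill fit against DMSO and 10 uM DA3003.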

Sequence of Phospholipid hydroperoxide glutathione peroxidase GPX4 (Homo sapiens) (P36969 whole entry, looked up): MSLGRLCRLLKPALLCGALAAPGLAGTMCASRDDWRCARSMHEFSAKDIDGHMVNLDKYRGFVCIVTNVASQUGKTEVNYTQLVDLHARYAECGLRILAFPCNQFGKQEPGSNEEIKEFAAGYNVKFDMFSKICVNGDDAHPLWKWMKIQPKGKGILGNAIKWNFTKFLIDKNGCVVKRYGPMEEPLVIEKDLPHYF

SMILES	Potency [1]	Potency [2]	Potency [3]	Potency [4]	Potency [5]	activity change, negative = inhibition [1]	activity change, negative = inhibition [2]	activity change, negative = thiol reactive [3]	activity, negative = inhibition [4]	redox activity (% of DA3003) [5]
CC1=C(CCC(C)O[C@@H]2O[C@H](CO)[C@@H](O)[C@H](O)[C@H]2O)C(C)(C)CCC1=O (stereo not given in full)	inactive	inactive	6.56 µM (active)	inactive	inactive					
C/C1=C\CCC(C)CCO[C@@H]2O[C@H](CO[C@@H]3OC[C@H](O)[C@H](O)[C@H]3OC1=O)[C@@H](O)[C@H](O)[C@H]2O (stereo not given in full)	inactive	inactive	8.22 µM (active)	inactive	inactive					
O=C(c1ccccc1)c1ccc2nc(NC(=O)c3csc(C4CCN(c5ncnc6ccsc56)CC4)n3)[nH]c2c1	inactive	inactive	inactive	inactive	inactive					
C[C@@]12C[C@]3(O)O[C@H](O1)[C@]1(COC(=O)c4ccccc4)[C@H]3C[C@@]12O[C@@H]1O[C@H](CO)[C@@H](O)[C@H](O)[C@H]1O	inactive	inactive	inactive	inactive	inactive					
CC(C)=CCC[C@](C)(O[C@@H]1O[C@H](CO)[C@@H](O)[C@H](O)[C@H]1O)[C@H]1CC[C@]2(C)[C@@H]1[C@H](O)CC1[C@@]3(C)CC[C@H](O)C(C)(C)C3[C@@H](O[C@@H]3O[C@H](CO)[C@@H](O)[C@H](O)[C@H]3O)C[C@]12C (stereo not given in full)	inactive	inactive	inactive	inactive	inactive					
CCOc1ccc2nc(SCCN3CCOCC3)[nH]c2c1	inactive	inactive	inactive	inactive	inactive					
CC(Oc1cc(-n2cnc3ccc(CN4CCN(C)CC4)cc32)sc1C(N)=O)c1ccccc1C(F)(F)F (stereo not given)	inactive	inactive	inactive	inactive	inactive					
COc1ccc(-c2cnc(-c3cccc4c3-c3ccccc3C4=O)o2)cc1	inactive	inactive	inactive	inactive	inactive					
CC1=CC(=O)[C@]2(O[C@@H]3O[C@@H](C)[C@H](O)[C@@H](O)[C@H]3OC(=O)/C=C/c3ccccc3)C=CO[C@@H](O[C@@H]3O[C@H](CO)[C@@H](O)[C@H](O)[C@H]3O)[C@H]12	inactive	inactive	2.51 µM (active)	inactive	inactive					
Cc1cccc2c1NC(=O)C2(c1ccc(O)cc1)c1ccc(O)cc1	inactive	inactive	inactive	inactive	inactive					
CC1=CC(=O)C2(OC3OC(C)C(O)C(OC(=O)/C=C/c4ccccc4)C3O)C=COC(OC3OC(CO)C(O)C(O)C3O)C12 (stereo not given)	inactive	inactive	1.41 µM (active)	inactive	inactive					
CC(=O)OC12COC1CC(O)C1(C)C(=O)C(O)C3=C(C)C(OC(=O)C(O)C(NC(=O)OC(C)(C)C)c4ccccc4)CC(O)(C(OC(=O)c4ccccc4)C21)C3(C)C (stereo not given)	inactive	inactive	inactive	inactive	inactive					
CCC[C@@H]1O[C@@H]2C[C@H]3[C@@H]4CCC5=CC(=O)C=C[C@]5(C)[C@H]4[C@@H](O)C[C@]3(C)[C@]2(C(=O)CO)O1	inactive	inactive	inactive	inactive	inactive					
CC(C)(C(=O)NCC(F)(F)C(F)(F)F)C(=O)NC1C(=O)Nc2ccccc2-c2ccccc21 (stereo not given)	inactive	inactive	inactive	inactive	inactive					
CC(=O)O[C@@H]1[C@H](O)[C@@H](O[C@@H]2O[C@@H](C)[C@H](O[C@@H]3OC[C@@H](O)[C@H](O[C@@H]4OC[C@@H](O)[C@H](O)[C@H]4O)[C@H]3O)[C@@H](O[C@@H]3O[C@H](CO)[C@@H](O)[C@H](O)[C@H]3O)[C@H]2O)[C@H](OC(=O)[C@]23CCC(C)(C)C[C@H]2C2=CCC4[C@@]5(C)CC[C@H](O[C@@H]6O[C@H](C(=O)O)[C@@H](O)[C@H](O[C@@H]7OC[C@@H](O)[C@H](O)[C@H]7O)[C@H]6O[C@@H]6O[C@H](CO)[C@H](O)[C@H](O)[C@H]6O)[C@@](C)(C=O)C5CC[C@@]4(C)[C@]2(C)CC3)O[C@@H]1C (stereo not given in full)						2.64% [at 9.73 µM]	3.61% [at 6.45 µM]	306% [at 6.41 µM]	0% [at 6.45 µM]	-0.0347% [at 6.41 µM]
CC1(C)CCC2(C(=O)OC3OC(CO)C(O)C(O)C3O)CCC3(C)C(=CCC4C5(C)CCC(OC6OC(C(=O)O)C(OC7OC(CO)C(O)C(O)C7O)C(OC7OC(CO)C(O)C(O)C7O)C6O)C(C)(C)C5CCC43C)C2C1 (stereo not given)	inactive						-0.248% [at 11.6 µM]	123% [at 11.5 µM]	1.02% [at 11.6 µM]	10.6% [at 11.5 µM]
CCCCNc1ccc(-c2ccc(CN3CCOCC3)cn2)c(NC2CCC(O)CC2)c1 (stereo not given)	inactive	inactive	inactive	inactive	inactive					
CC(=O)O[C@H]1CC[C@@]2(C)C(CC[C@@H](C)[C@]23Cc2c(O)cc4c(c2O3)CN([C@@H](CCC(=O)O)C(=O)O)C4=O)C1(C)C (stereo not given in full)	inactive	inactive	inactive	inactive	inactive					
Cc1cc(C)nc(NS(=O)(=O)c2ccc(NC(=S)NC(=O)COc3ccc(Br)cc3Cl)cc2)n1	inactive	inactive	inactive	inactive	inactive					
CN1C2CCC1CC(OC(=O)[C@H](CO)c1ccccc1)C2 (stereo not given in full)	inactive	inactive	inactive	inactive	inactive					
